“And” between values parts separate entries of the source, which are not always exact repeats. Equal values may be shown once. The source made the active and inactive calls. How the source made its calls: active means hit-call score of the fitted dose curve at least 0.9, where 1 is the maximum; inactive means score below 0.9.
assay: BSK_4H_SRB: Viability Assessment in the BioMAP Diversity Plus: 4H Assay (AID 2283027); details: primary human endothelial cells (HUVEC);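 further: cells exposed to compound for 24 h before staining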;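 on AC50: curves fitted both ways versus DMSO so AC50 may be loss or gain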
Method: BSK_4H is a cell-based, multiplexed-readout assay that uses umbilical vein endothelium, a human vascular primary cell, with measurements taken at 24 hours after chemical dosing in a 96-well plate.BSK_4H_SRB is an assay component measured in the BSK_4H assay. It measures […] related to cell death using Sulforhodamine staining technology.Data from the assay component BSK_4H_SRB was analyzed into 1 assay endpoint. This assay endpoint, BSK_4H_SRB, was analyzed with bidirectional fitting relative to DMSO as the negative control and baseline of activity. Using a type of viability reporter, gain or loss-of-signal activity can be used to understand changes in the signaling. Furthermore, this assay endpoint can be referred to as a primary readout, because this assay has produced multiple assay endpoints where this one serves a signaling function. To generalize the intended target to other relatable targets, this assay endpoint is annotated to the cell morphology intended target family, where the subfamily is cell conformation.
The levels of cell surface (or secreted, indicated by the prefix "s") biomarker endpoints were measured by ELISA. Overt cytotoxicity to cells in confluent adherent cultures (all systems other than the BT system) was assessed by measuring total protein levels using sulforhodamine B (SRB) staining in parallel cultures at the time of biomarker measurements, indicated as SRB endpoints. For proliferation assays for adherent cell types, individual cell types are cultured at sub-confluence and relative cell numbers quantified by SRB staining at time points optimized for each system (48 h: 3C and CASM3C systems; 72 h: BT and HDF3CGF systems; 96 h: SAg system). SRB was performed by staining cells with 0.1% SRB after fixation with 10% TCA and reading wells at 560 nm.Viability and proliferation of PBMC (T cells) was quantified by Alamar Blue reduction for the SAg and BT systems. For PBMC viability (referred to as PBMC Cytotoxicity within the assay endpoint names), cells were plated (75,000/well in a 96-well plate) and then chemical samples added for 1 h before addition of activators, SEB and TSST-1 (20 ng/mL final concentration each). Cells were incubated for 90 h. Then, Alamar Blue (20 uL/well) (Invitrogen, Cat DAL1100) was added for 6 h, and the plates were read with a fluorescence microplate reader at 546/580 nm (excitation/emission). For PBMC proliferation, cells were plated and activated as above but incubated for only 16 h prior to addition of Alamar Blue. Plates were read after 6 h.

Row | Structure (SMILES) | outcome | AC50
1 | CN(C)C(=O)Nc1ccc(Cl)c(Cl)c1 | inactive | 
2 | O=C(c1ccc(O)cc1O)c1ccc(O)cc1O | inactive | 
3 | CSC(=O)c1cccc2nnsc12 | inactive | 
4 | COC(=O)c1cccc(C)c1S(=O)(=O)NC(=O)Nc1nc(OCC(F)(F)F)nc(N(C)C)n1 | inactive | 
5 | O=C(Nc1ccc([N+](=O)[O-])cc1Cl)c1cc(Cl)ccc1O |  | 0.516 µM (active)
6 | S=C(S)NCCNC(=S)S.[Mn+2].[S-]C([S-])=NCCN=C([S-])[S-].[Zn+2] | inactive | 
7 | O=C(O)c1ccccc1 | inactive | 
8 | CCNc1nc(N)nc(Cl)n1 | inactive | 
9 | S=C([S-])NCCNC(=S)[S-].[Mn+2] | inactive | 
10 | C[C@]12CC[C@@H]3c4ccc(O)cc4C[C@@H](CCCCCCCCCS(=O)CCCC(F)(F)C(F)(F)F)[C@H]3[C@@H]1CC[C@@H]2O (stereo not given in full) | inactive | 
11 | CCOC(=O)C(C)Oc1ccc(Oc2cnc3cc(Cl)ccc3n2)cc1 (stereo not given) | inactive | 
12 | OB(O)O | inactive | 
13 | COC(=O)c1ccc(I)cc1S(=O)(=O)NC(=O)Nc1nc(C)nc(OC)n1 | inactive | 
14 | Oc1ccc(C(c2ccc(O)cc2)C(Cl)(Cl)Cl)cc1 |  | 19.3 µM (active)
15 | CC(=O)[C@H]1CC[C@H]2[C@@H]3CCC4=CC(=O)CC[C@]4(C)[C@H]3CC[C@]12C | inactive | 
16 | COC(=O)CSc1cc(N=c2sc(=O)n3n2CCCC3)c(F)cc1Cl | inactive | 
17 | COC(=O)c1ccccc1C(=O)O | inactive | 
18 | C[C@]12C[C@H](O)[C@H]3[C@@H](CCC4=CC(=O)CC[C@@]43C)[C@@H]1CC[C@@H]2C(=O)CO | inactive | 
19 | COC(=O)c1c(Cl)nn(C)c1S(=O)(=O)NC(=O)Nc1nc(OC)cc(OC)n1 | inactive | 
20 | CCCCCCC(C)OC(=O)COc1nc(F)c(Cl)c(N)c1Cl (stereo not given) |  | 34.5 µM (active)

Row | Structure (SMILES) | outcome | AC50
21 | CCC(C)OC(=O)N1CCCCC1CCO (stereo not given) | inactive | 
22 | N#CSCSc1nc2ccccc2s1 |  | 3.51 µM (active) and 10.6 µM (active)
23 | CCOC(=O)c1ccc(O)cc1 | inactive | 
24 | CCOC(=O)[C@H](C)Oc1ccc(Oc2nc3ccc(Cl)cc3o2)cc1 | inactive | 
25 | CCCCC(CC)COC(=O)c1ccccc1C(=O)O (stereo not given) | inactive | 
26 | CC(C)(c1ccc(O)cc1)c1ccc(O)cc1 | inactive | 
27 | COc1c(Cl)ccc(Cl)c1C(=O)O | inactive | 
28 | CCOC(=O)COc1cc(-n2ncc(C(F)(F)F)c(C)c2=O)c(F)cc1Cl | inactive | 
29 | CC(=O)S[C@@H]1CC2=CC(=O)CC[C@]2(C)[C@H]2CC[C@@]3(C)[C@@H](CC[C@@]34CCC(=O)O4)[C@H]12 |  | 32 µM (active)
30 | CCCOC(=O)NCCCN(C)C | inactive | 
31 | CC1(C)C(C=C(Cl)Cl)C1C(=O)OCc1cccc(Oc2ccccc2)c1 (stereo not given) | inactive | 
32 | CCCCOC(=O)C(C)Oc1ccc(Oc2ccc(C(F)(F)F)cn2)cc1 (stereo not given) | inactive | 
33 | COc1nc(C)nc(NC(=O)NS(=O)(=O)c2ccccc2OCCCl)n1 | inactive | 
34 | CCCCCOC(=O)COc1cc(N2C(=O)C3=C(CCCC3)C2=O)c(F)cc1Cl | inactive | 
35 | COC(=O)c1ccc(CNS(C)(=O)=O)cc1S(=O)(=O)NC(=O)Nc1nc(OC)cc(OC)n1 | inactive | 
36 | CCSC(=O)N(CC(C)C)CC(C)C | inactive | 
37 | c1ccc(Nc2ccccc2)cc1 | inactive | 
38 | COCCO | inactive | 
39 | C#C[C@]1(O)CC[C@H]2[C@@H]3CCC4=CC(=O)CC[C@@H]4[C@H]3CC[C@@]21CC | inactive | 
40 | CC(C)(C)[C@@H](O)[C@@H](Cc1ccc(Cl)cc1)n1cncn1 | inactive | 

— PubChem BioAssay (EPA / NIEHS)
